Data from paper PMC4336329 (PLoS ONE, 2015).
The campaign covered roughly 310,000 compounds. About 14,000 (4.5%) showed an effect of 50% or more. The effect is printed as a negative number. The list comes from a sample in which strong results are over-represented; it also holds similar structures and randomly drawn compounds.

Molecular target: human ether-à-go-go-related gene (hERG) potassium channel (human, UniProt Q12809)
Experiment: primary screen, population patch clamp on CHO cells stably expressing hERG; higher = less effect of the substance
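Further: peak tail current of the secondary pulse compared with the same well before compound.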

Chain of human ether-à-go-go-related gene (hERG) potassium channel (Q12809 whole entry, looked up): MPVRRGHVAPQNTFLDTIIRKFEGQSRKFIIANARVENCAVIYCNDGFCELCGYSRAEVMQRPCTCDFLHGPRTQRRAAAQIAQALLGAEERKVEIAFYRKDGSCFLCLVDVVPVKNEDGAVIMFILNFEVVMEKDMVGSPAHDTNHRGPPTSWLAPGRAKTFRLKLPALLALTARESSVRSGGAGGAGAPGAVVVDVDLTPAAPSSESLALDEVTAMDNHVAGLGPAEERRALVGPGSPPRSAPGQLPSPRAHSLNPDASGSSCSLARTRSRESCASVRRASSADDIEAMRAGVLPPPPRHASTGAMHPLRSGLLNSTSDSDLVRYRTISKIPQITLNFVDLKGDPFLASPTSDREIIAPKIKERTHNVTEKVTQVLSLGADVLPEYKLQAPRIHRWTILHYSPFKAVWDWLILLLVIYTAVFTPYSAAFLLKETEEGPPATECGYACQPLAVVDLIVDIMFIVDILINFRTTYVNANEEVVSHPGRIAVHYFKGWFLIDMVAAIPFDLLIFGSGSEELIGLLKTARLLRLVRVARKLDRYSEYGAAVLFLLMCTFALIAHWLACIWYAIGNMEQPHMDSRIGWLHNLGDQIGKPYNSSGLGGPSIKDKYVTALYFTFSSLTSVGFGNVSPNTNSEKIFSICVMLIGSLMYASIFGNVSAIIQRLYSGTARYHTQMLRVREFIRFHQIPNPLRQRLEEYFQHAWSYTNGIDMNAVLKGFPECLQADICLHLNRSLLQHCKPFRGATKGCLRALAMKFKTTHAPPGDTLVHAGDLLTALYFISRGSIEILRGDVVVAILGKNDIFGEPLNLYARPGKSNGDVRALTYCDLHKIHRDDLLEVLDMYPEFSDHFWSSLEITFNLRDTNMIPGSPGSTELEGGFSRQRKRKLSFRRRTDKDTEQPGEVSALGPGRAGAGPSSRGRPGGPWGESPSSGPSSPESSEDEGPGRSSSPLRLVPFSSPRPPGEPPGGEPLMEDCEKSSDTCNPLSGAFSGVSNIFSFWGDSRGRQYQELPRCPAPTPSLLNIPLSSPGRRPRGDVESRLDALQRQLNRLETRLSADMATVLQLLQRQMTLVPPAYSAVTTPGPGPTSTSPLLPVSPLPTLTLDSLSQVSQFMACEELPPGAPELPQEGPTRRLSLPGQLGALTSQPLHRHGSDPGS

Going from `CC(=O)Nc1ccc2c(c1)NC(=O)CC2` to `CN(CC(=O)Nc1ccc(Cl)c(C(F)(F)F)c1)C(=O)/C=C/c1ccco1`, the “hERG current change (%, negative = inhibition) at 10uM” value falls from 18.3% to 5.99%.

First: Cc1cc(C)c(S(=O)(=O)N2CCN(C(=O)CCn3nc(C)c(C)c3C)CC2)c(C)c1
Second: CCC(C)NC(=O)CCn1ccc2cc(S(=O)(=O)N3CCCC3)ccc21 (stereo not drawn)
The “hERG current change (%, negative = inhibition) at 10uM” value of the first is lower: -35.8% for the first, 12.3% for the second.

Going from `CCN1CCN(CC(=O)Nc2nc3ccc(C)cc3s2)CC1` to `CCOC(=O)C1CCN(S(=O)(=O)c2ccc3c(c2)N(C(C)=O)CCO3)CC1`, the “hERG current change (%, negative = inhibition) at 10uM” value falls from -34.5% to -67.2%.

First: Cc1cccc(NC(=S)NCCc2ccc(S(N)(=O)=O)cc2)c1C
Second: CCN(CC)c1ccc(/C=N/NS(=O)(=O)c2ccc(CNC(C)=O)cc2)cc1
The “hERG current change (%, negative = inhibition) at 10uM” value of the first is lower: 11.4% for the first, 13.2% for the second.

First: O=C(NCCN1C(=O)S/C(=C\c2cccs2)C1=O)c1ccc(=O)[nH]c1
Second: Cc1ccc2[nH]c(=O)c(CN(Cc3cccs3)C(=S)NCC3CCCO3)cc2c1 (stereo not drawn)
The “hERG current change (%, negative = inhibition) at 10uM” value of the first is lower: -15.5% for the first, 8.11% for the second.

Going from `Cc1cc(Nc2cccc(Cl)c2)c2ccccc2n1` to `Cc1cc(Nc2ccccc2Cl)c2ccccc2n1`, the “hERG current change (%, negative = inhibition) at 10uM” value rises from -68.8% to -64.2%.

First: Cc1cc(Nc2ccc(C)c(C)c2)c2ccccc2n1
Second: Cc1ccc(C)c(Nc2cc(C)nc3ccccc23)c1
The “hERG current change (%, negative = inhibition) at 10uM” value of the first is lower: -66.9% for the first, -49.5% for the second.

Compared with `Cc1cc(Nc2ccccc2O)c2ccccc2n1.Cl`, `Cc1cc(C(=O)Nc2ccccc2Cl)c2ccccc2n1` is higher in “hERG current change (%, negative = inhibition) at 10uM” value: -18.6% for the first, -2.16% for the second.

First: Cc1nc2ccccc2nc1Nc1cccc(Cl)c1
Second: Cc1cc(C)nc(Nc2cccc(Cl)c2)n1.Cl
The “hERG current change (%, negative = inhibition) at 10uM” value of the first is lower: 9.24% for the first, 21.8% for the second.

First: Cc1ccc(Nc2nc3ccccc3c(=O)s2)cc1C
Second: COc1ccc(OC)c(Nc2nc(C)nc3c2oc2ccccc23)c1
The “hERG current change (%, negative = inhibition) at 10uM” value of the first is higher: 6.94% for the first, 5.02% for the second.

First: Cc1ccc(C(=O)NCC(=O)O)s1
Second: Cc1cccc(C(=O)NCC(=O)NC(C)CCc2ccccc2)c1 (stereo not drawn)
The “hERG current change (%, negative = inhibition) at 10uM” value of the first is higher: 23.8% for the first, -0.165% for the second.

Going from `CN(CCOc1ccccc1)C(=O)C1CCC(=O)N(CCCN2CCCC2=O)C1` (stereo not drawn) to `CN(CCOc1ccccc1)C(=O)C1CCC(=O)N(CCN2CCOCC2)C1` (stereo not drawn), the “hERG current change (%, negative = inhibition) at 10uM” value falls from 27.5% to 16.5%.

Going from `CN(CCOc1ccccc1)C(=O)C1CCC(=O)N(CCc2ccc(Cl)cc2)C1` (stereo not drawn) to `COc1ccc(CCN2CC(C(=O)N(C)CCOc3ccccc3)CCC2=O)cc1` (stereo not drawn), the “hERG current change (%, negative = inhibition) at 10uM” value rises from -84.9% to -57.2%.

First: CCc1ccc(CN(C)C(=O)C2CCC(=O)N(CCc3ccc(OC)cc3)C2)nc1 (stereo not drawn)
Second: CCc1ccc(CN(C)C(=O)C2CCC(=O)N(Cc3cccc(OC)c3)C2)nc1 (stereo not drawn)
The “hERG current change (%, negative = inhibition) at 10uM” value of the first is lower: -79.9% for the first, -18.8% for the second.

Compared with `COc1ccc(CCN2CC(C(=O)N(C)Cc3ccccc3OC)CCC2=O)cc1` (stereo not drawn), `COc1ccc(CCN2CC(C(=O)N(C)Cc3ccc(C)o3)CCC2=O)cc1` (stereo not drawn) is higher in “hERG current change (%, negative = inhibition) at 10uM” value: -29.4% for the first, -6.77% for the second.

First: CN(CCC1CCOCC1)C(=O)C1CCC(=O)N(CCc2ccc(Cl)cc2)C1 (stereo not drawn)
Second: CN(CCC1CCOCC1)C(=O)C1CCC(=O)N(CCc2ccccc2)C1 (stereo not drawn)
The “hERG current change (%, negative = inhibition) at 10uM” value of the first is lower: -62% for the first, -15.1% for the second.

First: COc1ccccc1CN1CC(C(=O)N(C)CCOc2ccccc2)CCC1=O (stereo not drawn)
Second: COc1cccc(NC(=O)CN(C)C(=O)CC(NC(=O)c2ccccc2Cl)c2ccccc2)c1 (stereo not drawn)
The “hERG current change (%, negative = inhibition) at 10uM” value of the first is higher: -9.29% for the first, -49.7% for the second.

Going from `CN(C(=O)C1CCC(=O)N(CCc2ccc(Cl)cc2)C1)C1CCOCC1` (stereo not drawn) to `O=c1c2c(nc3nc(NCc4ccc(Cl)cc4)[nH]n13)CCC2`, the “hERG current change (%, negative = inhibition) at 10uM” value rises from 10.7% to 23.2%.

Going from `CCOC(=O)C1CCN(C(=O)COC(=O)CSc2ccc([N+](=O)[O-])cc2)CC1` to `CCOC(=O)C1CCN(S(=O)(=O)c2ccc3oc(=O)ccc3c2)CC1`, the “hERG current change (%, negative = inhibition) at 10uM” value falls from -39.5% to -77%.

Going from `COc1ccc(CCNC(=O)c2ccccc2C(=O)NCCc2ccc(OC)cc2)cc1` to `COc1ccc(C(=O)c2coc3ccc(OC(C)=O)cc23)cc1`, the “hERG current change (%, negative = inhibition) at 10uM” value rises from -12% to 24.9%.

Going from `COc1ccc(OC)c2c1cc(C(=O)N[C@@H](C)C(=O)N[C@@H](C(=O)O)c1ccccc1)n2C` to `CCOc1ccc(NC(=O)CN(C)CC(=O)NC(C)c2ccccc2)cc1OCC` (stereo not drawn), the “hERG current change (%, negative = inhibition) at 10uM” value falls from 19.2% to 6.58%.

Compared with `O=[N+]([O-])c1ccc(O)c(/C=N/n2cnc3ccccc32)c1`, `O=[N+]([O-])c1ccc(Nc2ccc(Cl)cc2)nc1` is higher in “hERG current change (%, negative = inhibition) at 10uM” value: 19.2% for the first, 21.7% for the second.

First: O=C(COC(=O)CCCc1c[nH]c2ccccc12)Nc1ccc2c(c1)OCO2
Second: CCCC(=O)Nc1cccc(C(=O)Nc2ccccc2OCC)c1
The “hERG current change (%, negative = inhibition) at 10uM” value of the first is higher: 15.1% for the first, -14.7% for the second.

First: c1ccc2c(c1)CCCN2Cc1nnnn1CC1CCCO1 (stereo not drawn)
Second: O=S(=O)(c1cccc2nsnc12)N1CCc2ccccc2C1
The “hERG current change (%, negative = inhibition) at 10uM” value of the first is higher: 7.06% for the first, -34.8% for the second.

First: O=[N+]([O-])c1ccc(NNS(=O)(=O)c2cc(Cl)ccc2Cl)nc1
Second: O=[N+]([O-])c1ccc(NCc2ccc(Cl)cc2)nc1
The “hERG current change (%, negative = inhibition) at 10uM” value of the first is lower: -68.8% for the first, 0.977% for the second.

Compared with `CCN(CC)S(=O)(=O)c1ccc(C)c(NC(=O)COC(=O)CNC(=O)c2ccc(C(C)(C)C)cc2)c1`, `CCOc1ccc(NC(=O)CN(C)C(=O)CC(NC(=O)c2ccccc2)c2ccccc2)cc1OCC` (stereo not drawn) is lower in “hERG current change (%, negative = inhibition) at 10uM” value: 7.12% for the first, -51.9% for the second.

Compared with `Cc1c(Cl)cccc1-n1c(SCC(=O)N(C)Cc2ccccc2)nnc1-c1ccncc1`, `Cc1nc(NCc2ccc3c(c2)OCO3)c2nnn(Cc3ccccc3)c2n1` is higher in “hERG current change (%, negative = inhibition) at 10uM” value: -49.5% for the first, -13.9% for the second.

Going from `COc1ccc(CNC(=O)C2CCN(S(=O)(=O)c3cccc4nonc34)CC2)cc1` to `CCOC(=O)C1CCN(S(=O)(=O)c2ccc3[nH]c(=O)ccc3c2)CC1`, the “hERG current change (%, negative = inhibition) at 10uM” value falls from -0.634% to -45.3%.

First: CC(C)Sc1nnc([C@@H]2CCCN2C(=O)OC(C)(C)C)o1
Second: CCOC(=O)C1CCN(S(=O)(=O)c2ccc3[nH]c(=O)oc3c2)CC1
The “hERG current change (%, negative = inhibition) at 10uM” value of the first is higher: 14.7% for the first, -30.9% for the second.

Going from `CCOc1ccc(CCNC(=O)COC(=O)/C=C/c2ccco2)cc1OCC` to `CCOc1ccc(CCNC(=O)/C=C/c2ccco2)cc1OCC`, the “hERG current change (%, negative = inhibition) at 10uM” value falls from 12.9% to -70%.

First: CCOc1ccc(/C=C/C(=O)N(C)CC(=O)Nc2cccc(F)c2)cc1OCC
Second: CCOc1ccc(NC(=O)CN(C)C(=O)/C=C/c2ccco2)cc1OCC
The “hERG current change (%, negative = inhibition) at 10uM” value of the first is higher: 10.6% for the first, -61.2% for the second.

Compared with `CCOc1ccccc1NC(=O)c1cccc(NC(=O)CC(c2ccccc2)c2ccccc2)c1`, `CCOc1ccccc1NC(=O)c1ccc(Cl)c(NC(=O)CC(c2ccccc2)c2ccccc2)c1` is higher in “hERG current change (%, negative = inhibition) at 10uM” value: -67.1% for the first, 2.16% for the second.

Compared with `COc1ccc(CCNC(=O)/C=C/c2ccco2)cc1OC`, `COc1ccc(OC)c(C(=O)c2coc3ccc(O)c(CN(C)C)c23)c1.Cl` is lower in “hERG current change (%, negative = inhibition) at 10uM” value: 0.593% for the first, -12.7% for the second.

First: COc1ccc(-n2c3c(cc(C(=O)NNc4ccccc4C)c2=O)C(=O)CC(C)(C)C3)cc1
Second: COc1ccc(C(=O)c2coc3ccc(O)cc23)cc1
The “hERG current change (%, negative = inhibition) at 10uM” value of the first is higher: 17.7% for the first, 7.61% for the second.

Compared with `O=C(NC(=S)NNC(=O)[C@H]1C[C@@H]1c1ccccc1)c1ccc(F)cc1`, `CC(C)C(NC(=O)c1ccc(F)cc1)C(=O)Nc1cccnc1` (stereo not drawn) is lower in “hERG current change (%, negative = inhibition) at 10uM” value: 3.86% for the first, 0.585% for the second.

First: CCOC(=O)N(Cc1ccccc1)Cc1ccc(C(=O)N[C@@H](Cc2ccccc2)C(=O)O)cc1
Second: CCN(CC)Cc1c(O)ccc2occ(C(=O)c3ccc(OC)cc3)c12
The “hERG current change (%, negative = inhibition) at 10uM” value of the first is higher: 13.8% for the first, -74.2% for the second.

Compared with `CCC1=NN2C(=N)/C(=C/c3ccc(OS(=O)(=O)c4ccccc4)cc3)C(=O)N=C2S1`, `COc1ccc(Oc2coc3c(CN(C)C)c(O)ccc3c2=O)cc1` is higher in “hERG current change (%, negative = inhibition) at 10uM” value: -3.25% for the first, 17.7% for the second.

Compared with `CC(=O)N1CCOc2ccc(S(=O)(=O)N3CCC(C)CC3)cc21`, `CC(=O)N1CCOc2ccc(S(=O)(=O)N3CCCCC3)cc21` is higher in “hERG current change (%, negative = inhibition) at 10uM” value: 6.53% for the first, 11.6% for the second.

Going from `CC/C(=N\NC(=O)C1CC1)c1cccc(Cl)c1` to `CCOC(=O)c1ccccc1NC(=O)c1c(F)c(F)c(F)c(F)c1F`, the “hERG current change (%, negative = inhibition) at 10uM” value falls from 30.9% to 10.2%.

First: Cc1nc(Sc2ccc(Cl)cc2)c(C#N)c(C)c1[N+](=O)[O-]
Second: COC(=O)Cn1cnc2scc(-c3ccc(C)cc3)c2c1=O
The “hERG current change (%, negative = inhibition) at 10uM” value of the first is lower: 6.1% for the first, 7.31% for the second.

Compared with `COc1ccc(C(O)c2coc3ccc(O)c(CN(C)C)c23)cc1` (stereo not drawn), `COc1ccc(OC)c(C(O)c2coc3ccc(O)c(CN(C)C)c23)c1` (stereo not drawn) is higher in “hERG current change (%, negative = inhibition) at 10uM” value: -47.9% for the first, -17% for the second.

First: COc1ccc2occ(C(=O)c3ccc(N)cc3)c2c1
Second: COc1ccc2occ(C(=O)c3ccc(N=C(C)N(C)C)cc3)c2c1
The “hERG current change (%, negative = inhibition) at 10uM” value of the first is higher: 2.02% for the first, -58.8% for the second.

First: COc1ccc2occ(C(=O)c3coc4ccc(O)c(CN(C)C)c34)c2c1.Cl
Second: COc1ccc(C(=O)c2coc3ccc(O)c(CN(C)C)c23)cc1
The “hERG current change (%, negative = inhibition) at 10uM” value of the first is lower: -72.1% for the first, -57.9% for the second.

With `COc1ccc(S(=O)(=O)N/N=C(/C)c2ccco2)cc1` the “hERG current change (%, negative = inhibition) at 10uM” value was -6.76%.
